The list is not random: actives were taken first. Their share in the collection is about 4.6%.
TIM10 inh: TIM10 yeast growth inhibition | S. cerevisiae TIM10 strain growth, BacTiter-Glo luminescence, 24 h | inhibition, % at 10 µM | 330,000 compounds, 1.4% hits | AID 463195;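 active = inhibition of 40% or more at the single tested concentration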;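 note: wild-type TIM10 isogenic control strain grown at permissive 25 °C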
tim23-1 inh: inhibits growth of tim23-1 mutant yeast. S. cerevisiae tim23-1 growth, BacTiter-Glo luminescence, 24 h. 330,000 compounds, 1.3% hits. inhibition, % at 20 µM;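 active = growth inhibition of the mutant yeast at or above 50%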;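 note: temperature-sensitive mutant grown at 25 °C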
SKKanGAS inh: SKKanGAS growth inhibition; AID 1662; S. pyogenes SKKanGAS, kanamycin growth, BacTiter-Glo, 6 h; 300,000 compounds, 1.3% hits; inhibition, % at 7.5 µM;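 active = mean replicate score, as percent of positive control median, at least 50; inconclusive = mean below 50 but one replicate at or above 50; inactive = mean and every replicate below 50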;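 note: strain carries kanamycin resistance gene driven by streptokinase promoter and grows in 40 µg/ml kanamycin; loss of luminescence reflects streptokinase promoter inhibition or plain growth inhibition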
NALP3 yeast inh: NALP3 inhibition in yeast; Yeast reconstituted NLRP3/ASC/caspase-1, beta-gal luminescence, 24 h; inhibition, % at 10 µM; 330,000 compounds, 0.39% hits;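 active = inhibition of 50% or more; inactive = inhibition below 50%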
tim10-1 inh: growth inhibitors of tim10-1 mutant yeast | S. cerevisiae tim10-1 ts strain growth, BacTiter-Glo, 24 h | inhibition, % at 20 µM | 330,000 compounds, 2.2% hits | AID 463190;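 active = inhibition of at least 40%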;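 note: mutant grown at 25 °C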
Each line names hits and unclear results; the compound was inactive in the other large screens.

CC(C)C[C@H](NC(=O)c1[nH]cnc1C(=O)Nc1ccccc1)C(=O)OC(C)(C)C	SKKanGAS inh 63
COc1cccc(N2C(=O)C3NN=C(C(=O)CN4C(=O)c5ccccc5C4=O)C3C2=O)c1 (configuration not stated)	SKKanGAS inh 52
Cc1ccc(/C=C2/Sc3ccc(C(=O)N4CCN(c5ccccn5)CC4)cc3NC2=O)cc1	SKKanGAS inh 67
O=C(O)C(c1ccccc1)N1C(=O)/C(=C\c2ccc(-c3ccc(Br)cc3)o2)SC1=S (configuration not stated)	SKKanGAS inh 109
CCc1ccc(OCC(=O)NC(NC(=S)Nc2ccc(C)cc2C)C(Cl)(Cl)Cl)cc1 (configuration not stated)	SKKanGAS inh 68
COc1ccc(C)cc1NC(=O)CCNC(=O)Cn1ccc2ccccc2c1=O	none
COc1cccc(N2C(=O)c3ccncc3C2=O)c1	none
COc1cccc2sc(Nc3nnc(-c4cccs4)o3)nc12	SKKanGAS inh 92
Cc1cc(C)c(C(=O)/C=C/C=C/c2ccccc2)c(=O)[nH]1	none
Cc1cc(C)cc(NC(=S)N(Cc2ccc(Cl)cc2)Cc2ccc(C(=O)O)cc2)c1	none
CCC(C)Nc1nc(-c2ccccn2)nc2ccccc12 (configuration not stated)	SKKanGAS inh 89
CC(C)(C)c1csc(NNC(=O)c2ccc(Br)cc2)n1	SKKanGAS inh 61
Cc1cccc(C(=O)NNC(=S)NC(=O)c2ccccc2)c1	SKKanGAS inh 96
NC(=O)C1CCN(C(=O)C2CCN(C(=O)Nc3ccccc3)CC2)CC1	none (no result: SKKanGAS inh)
Cc1noc(C)c1C(=O)OC(C)C(=O)N(C)c1ccccc1 (configuration not stated)	none (no result: SKKanGAS inh)
O=[N+]([O-])c1ccc(Nc2nc(NC3CCCCC3)nc(N3CCCC3)n2)cc1	SKKanGAS inh 83
Clc1ccc(-c2csc(N3CCCCCC3)n2)cc1	SKKanGAS inh 54
COc1cccc(CNCC(O)(c2ccc(Cl)cc2)c2ccc(Cl)cc2)c1	SKKanGAS inh 84
CC(Nc1nc(-c2ccccc2O)nc2ccccc12)c1ccccc1 (configuration not stated)	SKKanGAS inh 58
CCC(=O)c1ccc(OCC(=O)Nc2nc(-c3cccnc3)cs2)cc1	none
O=C(/C=C/c1ccccc1)NC(=S)NNC(=O)c1ccco1	SKKanGAS inh 76
CC(C(=O)NC(=O)NC1CCCCC1)N1CCN(C(c2ccccc2)c2ccccc2)CC1 (configuration not stated)	none
Cc1ccc2c(Cl)cc(Cl)c(OCC(=O)NC(C)(C)C)c2n1	SKKanGAS inh 50
COc1ccc(CNC(=O)Nc2ccc3c(c2)N(C)C(=O)CS3)cc1	none
COc1cc(C(=O)N=c2sccn2C)c([N+](=O)[O-])cc1OC	none
C/C(=N\Nc1nc2ccccc2s1)c1ccc(Br)s1	SKKanGAS inh 92
O=C(Nc1ccccc1Cc1ccccc1)c1ccccc1NS(=O)(=O)c1ccc(Cl)s1	SKKanGAS inh 117
CC(C)Oc1cccc(C(=O)NC(=S)N2CCN(c3ccc(C(F)(F)F)cc3[N+](=O)[O-])CC2)c1	SKKanGAS inh 97
C/C(=N\Nc1ncc(Cl)cc1Cl)c1ccccn1	SKKanGAS inh 58 (no result: TIM10 inh, tim23-1 inh, NALP3 yeast inh, tim10-1 inh)
O=c1c(Cc2c(F)cccc2Cl)c(O)ccn1CCCN1CCOCC1	none
Cc1[nH]n(-c2ncc(-c3ccc(Cl)cc3)s2)c(=O)c1C(c1ccc(Cl)cc1)C(C#N)C#N (configuration not stated)	SKKanGAS inh 97
CCN1C(=O)/C(=C\N(C)C)c2ccccc21	none
O=C1CCC(/C=C/c2ccccc2)=NN1Cc1ccc(Cl)c(Cl)c1	SKKanGAS inh 53
O=C(Nc1ccccc1C(=O)O)/C(=C/c1ccc([N+](=O)[O-])cc1)NC(=O)c1ccc(Br)o1	none
COc1ccc2[nH]c3c(c2c1)CCN1C(=O)C(CC(=O)NCCc2ccccn2)C[C@H](C(=O)N2CCCCC2)[C@@]31C (some centres not stated)	none (no result: SKKanGAS inh, NALP3 yeast inh)
COc1ccc(C)cc1NC(=O)CN1CCCC1c1ccc2c(c1)OCCCO2 (configuration not stated)	none (no result: SKKanGAS inh)
Brc1ccc(-c2ccc(/C=N/Nc3nc4ccccc4[nH]3)o2)cc1	SKKanGAS inh 89
CC(C)n1nnnc1SCC(=O)c1ccc2c(c1)OCCO2	none
O=C(NNc1nc(-c2ccccc2)cs1)c1ccc(F)cc1	SKKanGAS inh 53
